TrxR1 substrate: qHTS Assay for Substrates of Mammalian Selenoprotein Thioredoxin Reductase 1 (TrxR1): qHTS | Thioredoxin reductase 1, cytoplasmic (Rattus norvegicus), O89049 | purified TrxR1 substrate turnover, NADPH consumption readout | Potency, µM (series often up to 114 µM), for the others: top-dose activity change, negative = substrate turnover | 390,000 compounds, 0.01% hits | AID 588456, 2011; further: potency means the concentration at half of the fitted maximal effect; on the % scale 0 is the no-effect control and ±100 the full control effect; nearly all actives have a fitted effect of over 50% in size
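Rat TrxR1, dispensed at 90 nM, was prereduced with 400 uM NADPH (final) for 5 min at ~22 deg C, then incubated with compound 15 min before 400 uM selenite. A first-read NADPH fluorescence drop versus no-compound background flagged substrates.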
Anesthetic bind: qHTS Assay for Identification of Novel General Anesthetics. Ferritin light chain (Equus caballus), P02791. apoferritin/1-aminoanthracene competitive binding, fluorescence. Potency, µM (top dose mostly 77.5 µM), for inactives: at the highest dose activity change, negative = displacement, usual class: inhibitors. 350,000 compounds, 0.074% hits. AID 485281, 2010; further: potency means the concentration at half of the fitted maximal effect; on the % scale 0 is the no-effect control and ±100 the full control effect; nearly all actives have a fitted effect of over 20% in size
Target sequence (P02791 2-175 limits assumed): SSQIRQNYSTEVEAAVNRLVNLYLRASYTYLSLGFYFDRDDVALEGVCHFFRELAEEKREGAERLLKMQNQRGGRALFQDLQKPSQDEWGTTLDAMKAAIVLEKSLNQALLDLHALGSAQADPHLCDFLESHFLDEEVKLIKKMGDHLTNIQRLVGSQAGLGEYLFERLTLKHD
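10 uM apoferritin + 50% sat. 1-AMA, PBS; cpd 10 min RT; Ex380/Em535 endpoint; normalized to free probe vs complex; 4-param Hill fit; propofol titration as pos. ctrl.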
ClpP mod: qHTS Assay for Activators of ClpP | purified B. subtilis ClpP, FRET peptide cleavage, 20 min | Potency, µM (doses to about 57.5 µM), for the others: top-dose activity change, negative = active | 340,000 compounds, 1.9% hits; active means well fitted falling curve with a large enough effect; inconclusive means small, poorly fitted or top-dose-only effect; inactive means no such curve, though single readings can be large or run the other way; further: potency means the concentration at half of the fitted maximal effect; the source files actives as falling curves though it sought activators and does not explain the sign; nearly all actives have a fitted effect of over 65% in size
Target sequence (P80244 whole entry, looked up): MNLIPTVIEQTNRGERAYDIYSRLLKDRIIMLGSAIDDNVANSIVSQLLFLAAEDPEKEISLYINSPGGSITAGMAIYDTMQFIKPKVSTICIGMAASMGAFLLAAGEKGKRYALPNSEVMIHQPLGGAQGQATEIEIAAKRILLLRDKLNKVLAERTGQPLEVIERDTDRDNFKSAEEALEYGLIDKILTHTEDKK
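Purified B. subtilis ClpP, 10 microg/mL final in Tris/HCl pH8 with KCl, BSA, glycerol and Tween-20, cleaved an Abz/nitrotyrosine-quenched decapeptide. Fluorescence (ex 320, em 430) was read at 0 and 20 min at room temperature. Delta was normalized to 5.8 microM ADEP and DMSO/no-enzyme controls.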
miR-21 act: qHTS Assay for Modulators of miRNAs and/orActivators of miR-21. HeLa miR-21 FLuc reporter, luciferase, 48 h. Potency, µM (top dose mostly 38.3 µM), for inactives: at the top dose activity change, positive = activation, most hits filed as activators. 340,000 tested, under 10 active;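 further: % of control where 0% means no effect; miR-21 action dims this reporter so a rising signal means less miR-21 action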
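Luminescence from a firefly luciferase reporter carrying a miR-21 binding site downstream, stably expressed under a CMV promoter in HeLa cells that make miR-21 endogenously, reports miRNA modulation after 48 h compound exposure up to approximately 40uM final.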
TrxR1 inh: qHTS Assay for Inhibitors of Mammalian Selenoprotein Thioredoxin Reductase 1 (TrxR1): qHTS; recombinant rTrxR1, NADPH fluorescence consumption, selenite substrate; Potency, µM (series often up to 114 µM), for inactives: top-dose activity change, negative = inhibition, actives largely listed as inhibitors; 390,000 compounds, 1% hits; AID 588453, 2011; further: potency means the concentration at half of the fitted maximal effect; on the % scale 0 is the no-effect control and ±100 the full control effect; nearly all actives have a fitted effect of over 65% in size
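Rat TrxR1 (90 nM in the dispensed reagent) was pre-reduced with 400 uM NADPH for 5 min at room temperature, then incubated with compound for 15 min. After 400 uM selenite was added, NADPH fluorescence (Ex 340/Em 450 nm) was followed for 8 min.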
Active calls of the source: *; ? = inconclusive; / = no result given; [ ] = remark or other dose. Only some compounds are listed: those with a hit (about 2.5% of all), similar ones and a draw of the others. Unless noted, the call rests on the fitted dose curve; in most records, active means well fitted curve in the direction sought with a large enough effect; inconclusive means small, poorly fitted or top-dose-only effect, or another doubt; inactive means no such curve, though single readings can be large; an effect the other way counts as inactive or inconclusive.

SMILES | TrxR1 substrate | Anesthetic bind | ClpP mod | miR-21 act | TrxR1 inh
Cc1csc(NC(=O)c2ccco2)n1 | -9% | 4% | 22µM* | -5% | -10%
CN(C)CCCC1(O)c2ccccc2C=Cc2ccccc21 | 13% | -6% | 28µM* | -5% | 5%
CCCN1C(=O)c2ccccc2CC1(C)C(=O)NC1CCCCC1 (configuration not stated) | 0% | 3% | 1% | -1% | 8%
CCOc1ccccc1C1C(C(=O)Nc2ccccc2)=C(C)Nc2c(C(=O)Nc3ccc(F)cc3)cnn21 (configuration not stated) | 8% | -7% | ? | 15% | 42%
C(=C\c1nnc(-c2cccs2)o1)/c1ccccc1 | 35% | -23% | 14µM* | -56% | 10%
COC(=O)C1=C(C)NC(=O)/C1=C\c1cc(C)n(-c2ccc(F)cc2)c1C | 4% | -5% | / | -3% | -3%[57.1 µM]
Cc1ccc2c(NC(=S)NC(=O)c3ccccc3)cccc2n1 | -22% | ? | -2% | 0% | 79µM*
COc1ccc(C)cc1-n1nnc(C(=O)Nc2cccc(SC)c2)c1C | 2% | -8% | -8% | -4% | 21%
COc1cc2c(c3ccccc13)CCCC2=O | 211% | / | 28µM* | / | 7%
Cc1ccc(SCC(Cc2ccccc2)N2CCN(CCc3ccccc3)CCC2=O)cc1 (configuration not stated) | -3% | 18% | / | / | 7%
CCOC(=O)CCCSc1nnc(CCCCCN2C(=O)c3cccc4cccc(c34)C2=O)o1 | 77% | -3% | 28µM* | -3% | 53%
CN(CC(=O)O)c1ccc(/C=C/c2ccnc3ccccc23)cc1 | -3% | / | -1% | / | -1%
O=C(NCCc1ccccc1)c1ccc2c(c1)CCN2S(=O)(=O)c1ccccc1 | 4% | 74% | -2% | 1% | 16%
CCc1ccc(CNC(=O)C2CCN(C(=O)c3ccc(-n4ccc5ccccc54)s3)CC2)cc1 | 0%[57.1 µM] | 106% | 35µM* | -1% | 15%[57.1 µM]
CSc1nc(C)cc(Nc2c(C)cc(C)cc2C)n1 | 3% | ? | 0% | 11% | 21%
COC(=O)c1ccc(=O)c2nc3/c(=C/O)c(O)cc(=O)c3[nH]c12 | -17% | -13% | -3% | 7% | 56µM*
Cc1[nH]nc2c1C(Cc1ccccc1)C(C#N)=C(N)O2 (configuration not stated) | 16% | -6% | -4% | -7% | 25µM*
Cc1c(C)c2c(OCC(=O)N3CCC(C(=O)NCC(C)C)CC3)cc3c(c2oc1=O)CCC(C)(C)O3 | 188% | -3% | 4% | -7% | -5%
Cc1ccccc1CN1[C@H](C)[C@H](c2ccccc2)OCCS1(=O)=O | 6% | / | 1% | / | 27%
COc1ccc(-c2onc(C)c2C)cc1S(=O)(=O)N1CCN(c2cc(C)ccc2C)CC1 | -14%[57.1 µM] | -13% | -1% | 0% | -16%[57.1 µM]
CN1CCN(c2cc(=O)n(Cc3ccc(F)cc3)c(=O)[nH]2)CC1 | 1%[57.1 µM] | -5% | -3% | -3% | 14µM*
